CHX counter – counter-screen for Shiga toxin inhibitors: cycloheximide protein synthesis inhibition | cell reporter, cycloheximide protein synthesis inhibition counterscreen | max response, % | actives 12% (n = 300,000) | AID 2314; in the data active = max response mostly above about 13%, no sharp cut-off; inactive = mostly below about 14%; note: read at 38.3 µM for the half of the compounds with a filed dose
Sm TGR inh – S. mansoni TGR enzyme inhibition. Q962Y6. purified TGR, DTNB reduction, TNB absorbance 405 nm. Potency, µM (highest dose often 114 µM), usual class: inhibitors. actives 3% (n = 360,000). AID 485364; note: nearly all actives have a fitted effect of over 60% in size
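TGR 20 nM + NADPH 100 uM (dispensed conc.), cpd preinc 15 min RT; start with NADPH (500 uM addition) then DTNB (15 mM addition). Kinetic TNB absorbance, 405 nm filter. Four-parameter Hill fit across titration.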
NS1 function inh – influenza NS1 inhibition; Potency, µM (top dose mostly 46.1 µM); actives 0.4% (n = 270,000); calls by dose curve; note: actives are rising curves; nearly all actives have a fitted effect of over 50% in size
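A cell-based growth assay was used: compounds that relieve NS1-induced slow growth of budding yeast raise OD600. Assay medium was yeast nitrogen base with ammonium sulphate and -URA supplement, pH 6.0, with 2% galactose.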
Pf growth 96h – P. falciparum growth inhibition at 96 hour, primary screen for plastid delayed-death inhibitors. AID 504834. Potency, µM (highest dose often 28.7 µM), most hits filed as inhibitors. P. falciparum luciferase reporter growth, 96 h. actives 6.9% (n = 320,000)
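P. falciparum expressing integrated firefly luciferase, in erythrocytes at 2% hematocrit, 0.05% parasitemia, incubated with compounds 96 h at 37 C, 5% CO2. Growth inhibition read as loss of luminescence; two-generation exposure targets delayed-death apicoplast inhibitors.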
Shiga toxin inh – inhibitors of Shiga toxin in Vero cells. AID 2315. actives 9.2% (n = 290,000). inhibition, % at 38.7 µM. Vero cells, Shiga toxin protein synthesis inhibition reporter; in the data active = inhibition mostly above about 28%, no sharp cut-off; inactive = mostly below about 43%
Pf growth 48h – P. falciparum growth inhibition at 48 hours (one generation) | P. falciparum luciferase growth in erythrocytes, 48 h | Potency, µM (highest dose often 28.7 µM), hits mostly inhibitors | actives 5.9% (n = 310,000) | AID 504832
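Growth was read as firefly luciferase luminescence after a 48 h, 37 C, 5% CO2 exposure of compounds to reporter-bearing P. falciparum cultures (0.1% parasitemia, 2% hematocrit final) in Albumax-supplemented RPMI 1640.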
Large screens that a line does not name were inactive. Most compounds without a hit are left out; they make up all but 21% or so of the library. Unless noted, calls come from the whole dose curve; as a rule, active = well fitted curve in the direction sought with a large enough effect; inconclusive = small, poorly fitted or top-dose-only effect, or another doubt; inactive = no such curve, though single readings can be large; an effect the other way counts as inactive or inconclusive.

CCCCNc1ncnc2c1cnn2-c1ccc(C)cc1C	CHX counter 15.0, Pf growth 96h inconclusive, Pf growth 48h inconclusive
COC(=O)c1sccc1NC(=O)c1c(Cl)cccc1Cl	Pf growth 96h inconclusive, Pf growth 48h inconclusive
CC1CCc2sc(C(=O)OCC(=O)NC(N)=O)cc2C1 (stereo not drawn)	none
Cc1ccc(C(=O)NC2CCc3ccccc3C2=O)cc1 (stereo not drawn)	CHX counter 30, Shiga toxin inh 65 (no result: NS1 function inh)
CCOc1ccc(C(=O)c2cn(CC(=O)Nc3cccc(OC)c3)c3cc4c(cc3c2=O)OCCO4)cc1	none (no result: CHX counter, NS1 function inh, Pf growth 96h, Shiga toxin inh, Pf growth 48h)
O=C(N/N=C/c1cc([N+](=O)[O-])ccc1O)c1cccc(N2CCCC2=O)c1	Pf growth 48h inconclusive
Cc1ccc(/C=N/Nc2ccnc3cc(Cl)ccc23)c(C)c1	Pf growth 96h inconclusive, Pf growth 48h 0.21µM
CC(C)COC(=O)CCn1[nH]c(=O)c2ccccc2c1=O	none (no result: Pf growth 48h)
CC(C)OC(=O)c1c(NC(=O)C2CC=CCC2C(=O)O)sc2c1CCCCC2 (stereo not drawn)	NS1 function inh inconclusive, Pf growth 96h 9.28µM
Cc1c(C(=O)Nc2ccc(F)c(F)c2)oc2ccc(S(=O)(=O)N3CCC4(CC3)OCCO4)cc12	none (no result: CHX counter, NS1 function inh, Pf growth 96h, Shiga toxin inh, Pf growth 48h)
COc1cc(OC)c(NC(=O)N2CCc3c([nH]c4ccccc34)C2c2ccccc2F)cc1Cl (stereo not drawn)	none (no result: CHX counter, NS1 function inh, Pf growth 96h, Shiga toxin inh, Pf growth 48h)
O=C(NC12CC3CC(CC(C3)C1)C2)c1ccc(-c2cccc(Cl)c2)o1	CHX counter 35.0, Sm TGR inh inconclusive, Pf growth 96h inconclusive, Shiga toxin inh 82.7
COc1cc(/C=N/n2c(C)nc3ccccc3c2=O)ccc1O	none
COc1ccc(S(=O)(=O)N(CC(=O)N2CCN(c3ccccc3)CC2)c2ccccc2)cc1	Pf growth 96h inconclusive (no result: Pf growth 48h)
CCS(=O)(=O)N1Cc2ccccc2CC1C(=O)Nc1ccc(F)c(F)c1 (stereo not drawn)	CHX counter 37, Shiga toxin inh 82
COc1ccc(C(=O)NC(=S)NC2CCSC2=O)cc1 (stereo not drawn)	Shiga toxin inh 27
Oc1ccc(Br)cc1-c1cc(-c2ccccc2)n[nH]1	CHX counter 16, Pf growth 96h 3.3µM, Pf growth 48h 5.2µM
Cc1ccccc1-c1nn2c(-c3ccccc3)nnc2s1	Pf growth 96h 9.3µM, Pf growth 48h inconclusive
O=C(O)CNC(=O)c1ccc(Oc2c(F)c(F)c(Oc3ccc(C(=O)NCC(=O)O)cc3)c(F)c2F)cc1	none
COc1ccccc1C(=O)C1CCCN(C(=O)CSc2ccccn2)C1 (stereo not drawn)	Pf growth 96h 10.4µM
CCN(CC)CCNc1ncnc2c1sc1nc(N3CCCC3)c3c(c12)CC(C)(C)OC3	Pf growth 48h 10.4µM
CCNc1nc(NCC)nc(Oc2ccc(C(=O)OC)cc2)n1	none
N#C/C(=C\c1c(F)cccc1Cl)c1nn(-c2ccccc2)c(-n2cccc2)c1C#N	Pf growth 96h inconclusive, Pf growth 48h 12µM
C/C(=N/NC(=O)c1ccoc1C)c1ccc(NC(=O)C2CCCC2)cc1	CHX counter 58, Shiga toxin inh 65
O=C(CSC1=Nc2ccccc2C2CC=NN12)Nc1ccc2c(c1)OCO2 (stereo not drawn)	CHX counter 16 (no result: NS1 function inh)
O=C1C(Cc2ccccc2)SC(=Nc2ccccc2)N1c1ccccc1 (stereo not drawn)	Pf growth 48h 13µM
Cc1ccc(CN(C(=O)Cc2cccs2)C(C(=O)NC2CCCC2)c2ccncc2)cc1 (stereo not drawn)	Pf growth 48h inconclusive
COCCNC(=O)c1ccccc1NC(=O)C1COc2ccccc2O1 (stereo not drawn)	Pf growth 96h inconclusive
Cc1nc2ccccc2n1C1CCN(CC(=O)Nc2ccccc2Br)CC1	Pf growth 48h 11.7µM
Cc1ccc(NC2=NCC(Cc3ccc(Br)cc3)S2)cc1 (stereo not drawn)	Pf growth 48h inconclusive
CCOC(=O)C1=C(C)OC(N)=C(C#N)C1c1ccsc1 (stereo not drawn)	Sm TGR inh inconclusive
CCCC(=O)Nc1nc2ccc3nc(C)sc3c2s1	CHX counter 40, Shiga toxin inh 95, Pf growth 48h inconclusive (no result: Pf growth 96h)
CN(Cc1cccc(Cl)c1Cl)C(=O)c1cccc(S(=O)(=O)N2CCN(Cc3ccccc3)CC2)c1	Pf growth 96h inconclusive, Pf growth 48h inconclusive
O=[N+]([O-])c1cccc(/C=N\Nc2ccc3ccccc3n2)c1O	none (no result: CHX counter, Sm TGR inh, Pf growth 96h, Shiga toxin inh, Pf growth 48h)
O=S(=O)(c1ccc(S(=O)(=O)N(Cc2ccc(F)cc2)C2CCCC2)cc1)N1CCCC1	Pf growth 48h 13µM (no result: Pf growth 96h)
O=C(NCc1ccccc1Cl)C1CCCN1S(=O)(=O)c1ccccc1F (stereo not drawn)	none
